Tests used:
Experiment in all cases: log2 ratio of Biotin-Ahx-Ub-VS probe labelling (fragment/DMSO); higher = less target engagement (more negative = stronger competition), active = hit call of the paper (q ≤ 0.05, log2 ratio ≤ -1)
Conditions in all cases: compound concentration: 200 uM; treatment time: 3 h
OTUD6B = biological target: T1, OTUD6B (UniProt Q8N6M0)
T1 sequence (whole entry): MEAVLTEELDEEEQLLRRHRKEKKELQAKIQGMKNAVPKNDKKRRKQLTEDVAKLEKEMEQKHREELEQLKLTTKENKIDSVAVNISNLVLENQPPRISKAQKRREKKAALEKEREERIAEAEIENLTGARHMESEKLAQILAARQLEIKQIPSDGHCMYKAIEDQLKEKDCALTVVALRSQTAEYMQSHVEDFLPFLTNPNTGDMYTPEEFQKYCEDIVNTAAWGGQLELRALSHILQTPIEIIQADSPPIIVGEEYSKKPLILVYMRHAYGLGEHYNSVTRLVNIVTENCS
In short: (§1)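 Values give the average log2 ratio of fragment to vehicle, assessed by unpaired t-test on global-median-normalised Spectronaut label-free quantities. Proteins needed ≥2 unique peptides. HEK293T lysate (495 µg per sample) was treated in triplicate with fragment at 200 µM or vehicle for 3 h and then with Biotin-Ahx-Ub-VS at 0.5 µM final for 1 h. Labelled DUBs were NeutrAvidin-enriched, digested and run by diaPASEF LC-MS/MS.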

OTUD7B = biological target: T2, OTUD7B (UniProt Q6GQQ9)
T2 sequence (whole entry): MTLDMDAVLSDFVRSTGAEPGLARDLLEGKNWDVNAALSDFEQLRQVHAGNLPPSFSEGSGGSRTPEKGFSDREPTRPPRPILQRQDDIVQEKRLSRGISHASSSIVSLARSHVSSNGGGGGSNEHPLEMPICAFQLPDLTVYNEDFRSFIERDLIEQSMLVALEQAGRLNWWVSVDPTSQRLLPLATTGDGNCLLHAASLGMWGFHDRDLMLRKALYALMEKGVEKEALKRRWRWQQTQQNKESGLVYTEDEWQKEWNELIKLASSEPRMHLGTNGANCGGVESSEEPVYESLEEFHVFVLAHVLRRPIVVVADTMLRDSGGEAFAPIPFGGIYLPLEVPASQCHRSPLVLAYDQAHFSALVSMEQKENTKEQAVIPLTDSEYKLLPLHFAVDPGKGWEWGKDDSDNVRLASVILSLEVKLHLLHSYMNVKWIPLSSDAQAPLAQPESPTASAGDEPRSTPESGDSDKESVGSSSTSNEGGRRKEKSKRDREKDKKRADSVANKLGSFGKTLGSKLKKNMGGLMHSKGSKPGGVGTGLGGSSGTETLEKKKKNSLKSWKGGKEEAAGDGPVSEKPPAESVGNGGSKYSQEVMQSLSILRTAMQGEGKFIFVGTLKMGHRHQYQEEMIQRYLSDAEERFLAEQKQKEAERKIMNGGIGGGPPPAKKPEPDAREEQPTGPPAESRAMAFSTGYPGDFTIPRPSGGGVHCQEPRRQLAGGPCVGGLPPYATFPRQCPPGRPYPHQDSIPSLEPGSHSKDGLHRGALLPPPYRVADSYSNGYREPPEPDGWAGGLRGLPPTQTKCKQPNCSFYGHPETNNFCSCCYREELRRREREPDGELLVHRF
In short: as §1

PRPF8 = PRPF8 (UniProt Q6P2Q9)
In short: as §1

PSMD7 = biological target: T3, PSMD7 (UniProt P51665)
T3 sequence (whole entry): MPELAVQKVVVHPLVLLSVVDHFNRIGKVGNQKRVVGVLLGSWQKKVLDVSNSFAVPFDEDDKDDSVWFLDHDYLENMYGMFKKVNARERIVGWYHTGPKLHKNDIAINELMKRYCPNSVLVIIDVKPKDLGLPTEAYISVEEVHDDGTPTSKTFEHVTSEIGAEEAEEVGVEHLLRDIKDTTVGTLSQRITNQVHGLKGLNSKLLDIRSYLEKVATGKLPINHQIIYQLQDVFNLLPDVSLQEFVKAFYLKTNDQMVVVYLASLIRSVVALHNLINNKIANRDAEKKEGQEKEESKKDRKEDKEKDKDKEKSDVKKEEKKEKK
In short: as §1

UCHL1 = UCHL1 (UniProt P09936)
In short: as §1

UCHL3 = biological target: T4, UCHL3 (UniProt P15374)
T4 sequence (whole entry): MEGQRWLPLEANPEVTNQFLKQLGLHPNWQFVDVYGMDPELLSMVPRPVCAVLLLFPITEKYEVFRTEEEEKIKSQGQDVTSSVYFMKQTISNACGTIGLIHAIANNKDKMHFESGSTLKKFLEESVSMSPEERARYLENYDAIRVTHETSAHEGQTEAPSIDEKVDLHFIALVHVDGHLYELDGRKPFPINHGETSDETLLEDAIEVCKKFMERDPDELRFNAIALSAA
In short: as §1

UCHL5 = biological target: T5, UCHL5 (UniProt Q9Y5K5)
T5 sequence (whole entry): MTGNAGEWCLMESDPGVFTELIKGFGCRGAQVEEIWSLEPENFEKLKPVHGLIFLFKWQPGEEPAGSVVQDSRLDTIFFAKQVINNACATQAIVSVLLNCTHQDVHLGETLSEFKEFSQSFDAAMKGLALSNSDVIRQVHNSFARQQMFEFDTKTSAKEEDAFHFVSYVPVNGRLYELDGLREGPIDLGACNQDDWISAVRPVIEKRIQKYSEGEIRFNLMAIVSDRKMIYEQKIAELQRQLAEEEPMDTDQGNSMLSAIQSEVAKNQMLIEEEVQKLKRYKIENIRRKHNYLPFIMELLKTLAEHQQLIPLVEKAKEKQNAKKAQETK
In short: as §1

USP10 = USP10 (UniProt Q14694)
In short: as §1

USP15 = biological target: T6, USP15 (UniProt Q9Y4E8)
T6 sequence (whole entry): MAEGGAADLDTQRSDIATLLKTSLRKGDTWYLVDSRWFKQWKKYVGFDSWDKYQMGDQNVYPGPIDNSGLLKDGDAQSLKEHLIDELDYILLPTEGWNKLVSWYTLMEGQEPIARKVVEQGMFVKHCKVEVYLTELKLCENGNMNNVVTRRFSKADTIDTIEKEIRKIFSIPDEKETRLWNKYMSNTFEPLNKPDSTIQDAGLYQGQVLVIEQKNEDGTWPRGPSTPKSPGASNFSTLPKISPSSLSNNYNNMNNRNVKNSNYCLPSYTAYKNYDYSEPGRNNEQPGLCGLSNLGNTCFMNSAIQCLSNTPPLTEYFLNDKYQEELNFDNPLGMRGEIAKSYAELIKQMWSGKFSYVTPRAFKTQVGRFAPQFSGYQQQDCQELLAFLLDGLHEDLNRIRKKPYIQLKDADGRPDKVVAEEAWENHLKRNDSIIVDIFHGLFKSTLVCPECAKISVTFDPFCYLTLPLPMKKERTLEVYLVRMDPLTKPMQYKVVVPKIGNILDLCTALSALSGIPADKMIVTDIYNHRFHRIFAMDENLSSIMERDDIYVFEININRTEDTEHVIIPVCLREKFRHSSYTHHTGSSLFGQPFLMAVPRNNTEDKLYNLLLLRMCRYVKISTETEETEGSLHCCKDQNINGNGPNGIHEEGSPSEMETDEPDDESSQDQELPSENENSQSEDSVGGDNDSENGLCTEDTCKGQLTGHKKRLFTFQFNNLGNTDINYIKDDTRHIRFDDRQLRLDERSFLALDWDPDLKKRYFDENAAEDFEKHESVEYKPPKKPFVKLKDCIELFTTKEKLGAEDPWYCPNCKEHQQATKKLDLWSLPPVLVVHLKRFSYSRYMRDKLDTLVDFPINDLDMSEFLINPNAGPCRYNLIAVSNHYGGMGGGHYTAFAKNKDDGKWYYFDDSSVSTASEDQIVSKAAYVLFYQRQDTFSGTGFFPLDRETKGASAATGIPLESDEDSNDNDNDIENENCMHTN
In short: as §1

USP16 = USP16 (UniProt Q9Y5T5)
In short: as §1

Measured: log2 ratio of Biotin-Ahx-Ub-VS probe labelling

Sequence of USP10 (Q14694 whole entry): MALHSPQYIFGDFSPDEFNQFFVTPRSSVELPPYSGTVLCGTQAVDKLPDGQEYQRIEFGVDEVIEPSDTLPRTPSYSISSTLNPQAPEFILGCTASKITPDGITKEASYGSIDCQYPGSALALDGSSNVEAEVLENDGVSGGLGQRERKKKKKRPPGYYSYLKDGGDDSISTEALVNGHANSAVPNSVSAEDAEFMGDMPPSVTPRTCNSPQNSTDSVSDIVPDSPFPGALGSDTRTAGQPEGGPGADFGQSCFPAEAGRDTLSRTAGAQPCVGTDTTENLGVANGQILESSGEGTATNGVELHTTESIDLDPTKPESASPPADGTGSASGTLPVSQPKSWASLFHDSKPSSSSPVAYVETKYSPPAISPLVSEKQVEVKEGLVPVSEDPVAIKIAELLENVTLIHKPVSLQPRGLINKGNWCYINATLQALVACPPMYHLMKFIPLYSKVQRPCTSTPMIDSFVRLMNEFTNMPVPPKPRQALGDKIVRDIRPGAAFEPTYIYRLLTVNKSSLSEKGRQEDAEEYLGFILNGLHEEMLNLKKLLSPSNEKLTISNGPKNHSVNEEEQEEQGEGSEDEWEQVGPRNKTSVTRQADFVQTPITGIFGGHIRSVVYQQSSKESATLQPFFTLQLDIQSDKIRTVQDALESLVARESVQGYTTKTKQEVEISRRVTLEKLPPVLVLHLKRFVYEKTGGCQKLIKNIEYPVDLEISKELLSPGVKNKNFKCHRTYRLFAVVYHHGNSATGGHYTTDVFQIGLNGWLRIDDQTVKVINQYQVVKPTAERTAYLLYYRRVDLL
Sequence of USP16 (Q9Y5T5 whole entry, looked up): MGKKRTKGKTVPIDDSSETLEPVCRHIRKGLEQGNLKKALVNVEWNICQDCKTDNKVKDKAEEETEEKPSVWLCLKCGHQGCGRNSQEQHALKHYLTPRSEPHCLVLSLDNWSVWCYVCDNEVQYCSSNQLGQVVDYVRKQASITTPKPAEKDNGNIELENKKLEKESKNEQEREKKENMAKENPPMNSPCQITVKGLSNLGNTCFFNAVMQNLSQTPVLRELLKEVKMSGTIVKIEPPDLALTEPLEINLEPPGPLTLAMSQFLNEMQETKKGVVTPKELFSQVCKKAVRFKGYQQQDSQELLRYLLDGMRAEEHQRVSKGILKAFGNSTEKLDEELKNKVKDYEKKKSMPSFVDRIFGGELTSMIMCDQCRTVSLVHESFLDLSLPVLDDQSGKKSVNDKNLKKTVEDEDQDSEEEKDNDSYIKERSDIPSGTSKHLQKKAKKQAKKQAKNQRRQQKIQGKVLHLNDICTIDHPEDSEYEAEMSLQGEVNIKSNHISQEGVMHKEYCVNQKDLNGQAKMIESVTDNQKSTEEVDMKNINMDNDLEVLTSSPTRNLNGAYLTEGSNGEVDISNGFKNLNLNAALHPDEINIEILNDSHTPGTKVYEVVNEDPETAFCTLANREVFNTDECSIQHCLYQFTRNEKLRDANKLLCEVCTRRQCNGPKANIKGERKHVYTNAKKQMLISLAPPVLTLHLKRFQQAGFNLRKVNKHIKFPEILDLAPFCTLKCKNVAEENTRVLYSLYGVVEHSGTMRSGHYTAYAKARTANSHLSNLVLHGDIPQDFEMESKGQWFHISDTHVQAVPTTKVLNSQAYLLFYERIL
Sequence of UCHL1 (P09936 whole entry, looked up): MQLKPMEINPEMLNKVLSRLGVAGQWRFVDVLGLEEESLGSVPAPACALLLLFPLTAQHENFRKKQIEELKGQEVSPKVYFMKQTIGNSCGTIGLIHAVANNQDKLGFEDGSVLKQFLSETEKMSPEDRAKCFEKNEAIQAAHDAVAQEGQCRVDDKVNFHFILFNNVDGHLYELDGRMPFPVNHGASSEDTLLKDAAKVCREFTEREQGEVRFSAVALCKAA

Cl.O=C(CCl)N1CCCC(c2ncc[nH]2)C1 (stereo not given)
active: UCHL1 -1.49
inactive: OTUD6B -0.0792 | OTUD7B -0.245 | PRPF8 -0.138 | PSMD7 -0.217 | UCHL3 0.271 | UCHL5 -0.164 | USP10 -0.028 | USP15 -0.0525 | USP16 -0.216
